Pf gametocyte: inhibitors of late stage P. falciparum gametocyte viability; P. falciparum stage V gametocytes, ATP luminescence, 24 h; inhibition, % at 10.9 µM; 150,000 tested, 0.065% active;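 active means inhibition above the mean plus 3 SD of compounds within the control limits, set per campaign, cut at about 38% in these data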;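 further: 0% = DMSO wells and 100% = medium only without gametocytes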
HSV augment: HSV replication enhancement; HSV replication augmentation in cells, fold increase; maximum fold increase; 220,000 tested, 0.005% active; in the data active means maximum fold increase above about 1.5; inconclusive means no clear call, values can overlap the other calls; tested in PC3 cells
EP2 modulator: EP2 receptor (human) modulation; P43116; EP2-expressing cells, cAMP HTRF FRET, PGE2 co-stimulation; induction, % at 25 µM; 260,000 tested, 0.83% active; AID 940;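 active means compounds whose cAMP rise, as percent of the full-agonist control response, exceeds 60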;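 further: rat C6 glioma line stably carrying human EP2 under a CMV promoter; the protocol text gives 20 µM as final concentration; 100% = response of wells given 1 µM PGE2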
EP2 antag: inhibitors of human EP2 prostaglandin E2 receptor; P43116; C6 glioma cells expressing human EP2, cAMP TR-FRET; cells stimulated with saturating PGE2; inhibition, % at 25 µM; 260,000 tested, 0.52% active;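 active means percent inhibition above 40 after rounding to a whole number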;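 further: rat C6 glioma host cells with rolipram phosphodiesterase inhibitor present; the protocol text gives 20 µM as final concentration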
Furin inh: human furin inhibition; AID 463115; inhibition, % at 20 µM or 30 µM; 220,000 tested, 0.061% active; P09958; purified furin, fluorogenic substrate cleavage; in the data active means inhibition above about 25%
Target sequence (P09958 108-714 limits assumed): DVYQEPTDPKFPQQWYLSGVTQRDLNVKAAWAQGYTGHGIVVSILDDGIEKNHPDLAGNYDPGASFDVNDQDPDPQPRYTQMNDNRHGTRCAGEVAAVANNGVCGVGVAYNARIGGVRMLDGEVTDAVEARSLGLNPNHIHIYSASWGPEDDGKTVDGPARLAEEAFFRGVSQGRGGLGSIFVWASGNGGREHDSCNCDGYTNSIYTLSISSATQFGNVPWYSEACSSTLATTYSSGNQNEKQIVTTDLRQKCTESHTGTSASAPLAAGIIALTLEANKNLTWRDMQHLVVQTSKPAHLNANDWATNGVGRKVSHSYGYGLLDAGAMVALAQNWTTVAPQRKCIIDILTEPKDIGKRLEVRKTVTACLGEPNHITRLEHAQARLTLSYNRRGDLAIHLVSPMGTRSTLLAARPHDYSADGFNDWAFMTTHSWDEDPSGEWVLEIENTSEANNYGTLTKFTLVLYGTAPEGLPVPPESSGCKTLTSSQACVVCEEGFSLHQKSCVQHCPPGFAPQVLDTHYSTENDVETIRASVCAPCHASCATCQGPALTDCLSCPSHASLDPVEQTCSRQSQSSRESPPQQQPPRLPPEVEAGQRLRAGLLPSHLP
Numbers without * were called inactive; i = inactive; u = inconclusive; x = no result given; ! = a repeat was not active. Hits are enriched below; roughly 1.4% of the tested compounds scored in any of these assays.

SMILES	Pf gametocyte	HSV augment	EP2 modulator	EP2 antag	Furin inh
Cc1ccc(N2C(=O)NC(=O)/C(=C\C=C\c3ccco3)C2=O)cc1	5	x	-29	26	-15
Cc1nc2cc(C(F)(F)F)ccc2n1C1CCN(Cc2nnnn2Cc2cccs2)CC1	x	i	-38	16	-10
CN1/C(=C\C=Nc2ccccc2)C(C)(C)c2ccccc21	x	i	6	21	-7
NC1CCCCC1N=Cc1c(O)n(Cc2ccc(F)cc2)c(=O)[nH]c1=O (stereo unspecified)	x	i	-1	8	-2
O=C1NC(=O)N(Cc2ccc(F)cc2)C(=O)/C1=C/c1cccs1	17	i	-65	93*	-16
CCCCn1c(=O)c(C(=O)NCc2ccncc2)c(O)c2ccccc21	x	i	63*	17	-18
CO[C@@H]([CH2][Hg][n]1cnc2c1c(=O)n(C)c(=O)n2C)CN1C(=O)c2ccccc2S1(=O)=O	x	x	30	49*	x
N#Cc1ccccc1Cn1cc(C(=O)c2cccs2)c2ccccc21	x	i	29	15	-14
O=c1c2ccccc2nc(-c2ccccc2)n1-c1ccccc1	-5	i	21	3	-4
Nc1nc2c(c(=S)[nH]1)[n]([Hg][c]1cc([N+](=O)[O-])ccc1O)c[n+]2[C@H]1O[C@H](CO)[C@@H](O)[C@@H]1O	x	x	12	60*	x
CC(C)=CCc1c(O)cc2c(c1O)C(=O)CC(c1ccc(O)cc1)O2 (stereo unspecified)	x	i	35	19	-17
CCC(=NCC1CCCO1)c1c(O)n(-c2ccccc2C)c(=O)[nH]c1=O (stereo unspecified)	-4	i	9	15	-9
CCCN1CCc2cccc3c2[C@H]1Cc1ccc(O)c(O)c1-3	x	i	40	43*!	x
COc1ccc(CNC(C)Cc2cccs2)cc1 (stereo unspecified)	-8	i	-15	4	-14
O=c1c2ccccc2[se]n1-c1ccccc1	x	i	-2	47*!	-13
CCOC(=O)C1SC2(C(F)F)CC1(O)c1c(c(OC)c3occc3c1OC)O2 (stereo unspecified)	x	i	9	15	-13
O=C1NC(=O)N(Cc2ccccc2Cl)C(=O)/C1=C/c1cccs1	5	i	-83	33	-3
CC[C@@H](C(N)=O)N1CCCC1=O	x	i	x	16	x
CC(C)c1ccc(C(c2c(O)c3ccccc3oc2=O)c2c(O)c3ccccc3oc2=O)cc1	x	x	-11	70*	x
Cc1ccc2c(c1)=C/C(=C\c1c(O)[nH]c(=S)[nH]c1=O)C(=O)N=2	x	i	10	6	-21
O=C1NC(=O)N(Cc2ccco2)C(=O)/C1=C/C=C/c1ccco1	-22	i	-34	21	-16
COc1ccc2c(c1OC)C(=O)O[C@H]2[C@H]1c2cc3c(cc2CCN1C)OCO3	x	x	-27	11	x
COc1cccc2c1C(=O)c1c(O)c3c(c(O)c1C2=O)C[C@](O)(/C(C)=N/O)C[C@@H]3O[C@@H]1C[C@H](N)[C@@H](O)[C@H](C)O1	x	x	8	46*	x
CN1C(=O)C(=Cc2ccccc2OCc2ccc(Cl)cc2)C(=O)N(C)C1=O	10	i	13	10	-5
Cc1c(C(c2ccc(F)cc2)c2c(O)c3ccccc3oc2=O)c(=O)n(-c2ccccc2)n1C (stereo unspecified)	-14	i	37	3	-33
SMILES	Pf gametocyte	HSV augment	EP2 modulator	EP2 antag	Furin inh
C[C@@H]1CC[C@@]2(OC1)OC1C(O)C3C4CC[C@H]5C[C@H](O[C@@H]6O[C@H](CO)[C@H](O[C@@H]7O[C@H](CO)[C@@H](O)[C@H](O[C@@H]8OC[C@@H](O)[C@H](O)[C@H]8O)[C@H]7O[C@@H]7O[C@H](CO)[C@H](O)[C@H](O[C@@H]8O[C@H](CO)[C@@H](O)[C@H](O)[C@H]8O)[C@H]7O)[C@H](O)[C@H]6O)[C@H](O)C[C@]5(C)C4CC[C@]3(C)C1[C@@H]2C (stereo partly specified)	x	x	-38	116*	x
COC(=O)c1c(C)ccc2c(O)c3c(cc12)C(=O)c1c2c(cc(O)c1C3=O)[C@@]1(C)O[C@@](C)(O2)[C@@H](O)[C@H](N(C)C)[C@H]1O	x	x	12	42*	x
CC/C(CC(c1ccccc1)c1c(O)c2ccccc2oc1=O)=N\NC(N)=S (stereo unspecified)	x	i	40	4	-31
COc1cc2c(cc1OC)[C@]13CC[N@+]4(C)CC5=CCO[C@@H]6CC(=O)N2[C@@H]1[C@@H]6[C@@H]5C[C@]34O	x	x	27	42*	x
C[C@H]1CC[C@]2(NC1)O[C@H]1C[C@H]3[C@H]4CC=C5C[C@@H](O)CC[C@]5(C)[C@@H]4CC[C@]3(C)[C@H]1[C@@H]2C	x	x	7	58*	x
Cc1cccc(N2C(=O)NC(=O)/C(=C\C=C\c3ccco3)C2=O)c1	-17	i	-109	44*	14
C#CC1(O)CCC2C3CCC4=CC(=O)CCC4(C)C3CCC21C (stereo unspecified)	x	x	-11	19	x
CN1C[C@@H](C(=O)N[C@@]2(C)O[C@@]3(O)[C@H]4CCCN4C(=O)[C@@H](Cc4ccccc4)N3C2=O)C=C2c3cccc4[nH]cc(c34)C[C@@H]21	x	x	3	66*	x
CN(C)C(=O)Oc1noc2cc(Cl)ccc12	-11	i	-13	7	-11
CCn1nc(-c2ccccc2)nc2c(=O)n(C)c(=O)nc1-2	x	i	-88	43*	-15
C=C(C)c1ccccc1 (tested in a mixture with another compound)	x	x	10	55*	x
COc1cc2c(cc1OC)[C@@]13CCN4CC5=CCO[C@H]6CC(=O)N2[C@H]1[C@H]6[C@H]5C[C@H]43	x	i	1	15	-11
CC[C@H]1C(=O)OC[C@@H]1Cc1cncn1C	x	x	13	6	x
Cc1ccc(N2C(=O)NC(=O)/C(=C/c3ccc(-c4ccc(C(=O)O)c(Cl)c4)o3)C2=O)cc1	x	i	3	15	-10
FC(F)(F)c1nc2ccc(SSc3ccc4nc(C(F)(F)F)[nH]c4c3)cc2[nH]1	x	x	21	79*	x
C=CCN1C(=O)NC(=O)/C(=C/C=C/c2ccccc2)C1=O	-19	i	-67	129*	-15
O=C(CN1C(=O)CN=C(c2ccsc2)c2c1sc1c2CCCC1)N1CCCCC1	x	x	15	13	x
O=C1C(=O)c2ccccc2-c2ccccc21	x	i	-38	45*	-10
C[N+]1=C(/C=C/Nc2ccccc2)C(C)(C)c2ccccc21	x	i	0	7	-4
O=C1NC(=O)N(Cc2ccccc2)C(=O)/C1=C\C=C\c1ccco1	-3	u	-65	63*	-7
Nc1c(C(=O)Nc2ccc([As](=O)(O)O)cc2)cnc2nnnn12	x	x	29	52*	x
O=[As](O)(O)c1ccc(Cc2ccc([As](=O)(O)O)cc2)cc1	x	x	-37	93*	x
O=C1NC(=O)N(c2ccccc2)C(=O)/C1=C/C=C/c1ccco1	-6	i	-102	47*	14
O=C(C[C@H](c1ccccc1)c1c(O)c2ccccc2oc1=O)c1ccccc1	x	x	12	46*	x
COC(=O)C1C=C2c3cccc4[nH]cc(c34)CC2N(C)C1 (stereo unspecified)	x	u	-8	8	-10
Cc1cccc(-n2c(C)nc3ccccc3c2=O)c1C	-5	i	33	6	-18
CC1(C)N=C(N)N=C(N)N1c1cccc(C(=O)Nc2ccc(S(=O)(=O)F)cc2)c1	x	x	12	52*	x
COc1ccc2c(c[n+](C)c3c4cc5c(cc4ccc23)OCO5)c1OC	x	x	-26	118*	x
C=CCc1cc(CN2C3CCC2CC(O)(c2ccc(OC)cc2)C3)cc(OC)c1O (stereo unspecified)	x	x	-46	7	x
